Experimental data taken from PMC5540273 (PLoS ONE, 2017).

What was measured:
Settings in all cases: concentration: 1 μM, replicates: in singlicate; n = 1
PRKR = tested on: T1, PRKR
T1 construct: gene EIF2AK2

PRKX = tested on: PRKX
PRP4 = tested on: PRP4
PYK2 = tested on: T2, PYK2
T2 construct: gene PTK2B

QSK = tested on: QSK
RAF1 = tested on: RAF1
RET = tested on: RET
RIOK1 = tested on: RIOK1
RIOK2 = tested on: RIOK2
RIOK3 = tested on: RIOK3
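Further: KINOMEscan kinase panel screen.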

| SMILES | %Inh (PRKR) | %Inh (PRKX) | %Inh (PRP4) | %Inh (PYK2) | %Inh (QSK) | %Inh (RAF1) | %Inh (RET) | %Inh (RIOK1) | %Inh (RIOK2) | %Inh (RIOK3) |
| --- | --- | --- | --- | --- | --- | --- | --- | --- | --- | --- |
| CC(C)(C)c1ccc(-n2cnc3c(N)ncnc32)cc1 [SKF-97263] | 0% | 19% | 7% | 4% | 0% | 0% | 8% | 22% | 26% | 23% |
| CCc1nc(-c2cccc(C)c2)c(-c2ccnc(NC(=O)c3ccccc3)c2)s1 | 0% | 0% | 10% | 11% | 0% | 22% | 0% | 14% | 8% | 4% |
| Clc1cc(Nc2ncnc3cc[nH]c23)ccc1OCc1ccccn1 | 0% | 13% | 19% | 9% | 0% | 17% | 17% | 24% | 42% | 0% |
| NC(=O)c1sc(-n2cnc3ccccc32)cc1OCc1ccccc1F [GSK1024306] | 0% | 3% | 2% | 40% | 0% | 0% | 24% | 77% | 79% | 65% |
| CSc1nn2c(=O)cc(N3CCOCC3)nc2n1Cc1cccc(Cl)c1Cl [GSK2347225] | 0% | 23% | 0% | 31% | 8% | 6% | 11% | 34% | 28% | 19% |
| Clc1cccc(-c2nc(Nc3ccncc3)c3ccccc3n2)c1 [GW873004] | 0% | 12% | 50% | 4% | 0% | 46% | 0% | 40% | 0% | 46% |
| O=C(Nc1ccccc1)Nc1ccc(Oc2ccc3nccn3n2)cc1 | 0% | 0% | 0% | 0% | 0% | 31% | 0% | 49% | 0% | 0% |
| Fc1cccc(COc2ccc(Nc3ncnc4sc(-c5ccc[nH]5)cc34)cc2Cl)c1 [GW707818] | 3% | 4% | 25% | 0% | 0% | 18% | 14% | 22% | 0% | 40% |
| Cl.O=S(=O)(c1cccc(F)c1)c1ccc(Nc2ncnc3cc(Br)sc23)cc1Cl [GSK306886] | 0% | 24% | 13% | 0% | 0% | 10% | 97.9% | 9% | 3% | 22% |
| CCn1c(-c2ccncc2)nc2cnccc21 [SB-735216] | 0% | 0% | 18% | 1% | 27% | 6% | 0% | 12% | 20% | 0% |
| Cn1cc(-c2ccc3c(c2)CCN3C(=O)Cc2cccc(C(F)(F)F)c2)c2c(N)ncnc21 [GSK2606414] | 0% | 16% | 9% | 0% | 0% | 14% | 78% | 28% | 18% | 0% |
| CC(C)N1CCC(n2cnc(-c3ccc(F)cc3)c2-c2ccnc(N)n2)CC1 [SB-223132] | 18% | 0% | 41% | 12% | 0% | 33% | 2% | 0% | 0% | 60% |
| CN1c2ccc(-c3ccc(C(=O)NCCO)cc3)cc2-c2[nH]ncc2S1(=O)=O | 1% | 0% | 0% | 6% | 5% | 0% | 13% | 30% | 22% | 17% |
| Cc1ccc(NC(=O)c2cccc(C#N)c2)cc1-c1ccc(C(=O)Nc2ccncc2)cc1 [GSK1398463] | 0% | 14% | 0% | 1% | 3% | 51% | 7% | 21% | 0% | 0% |
| Fc1ccc(Nc2nccc(-c3c(-c4ccc(Cl)cc4)nn4ncccc34)n2)cc1F [GW829058] | 0% | 0% | 0% | 1% | 20% | 18% | 9% | 0% | 10% | 7% |
| Cl.c1ccc(Cn2ccc3cc(Nc4ncnc5ccccc45)ccc32)cc1 [GW275568] | 0% | 17% | 0% | 0% | 0% | 20% | 15% | 20% | 0% | 0% |
| CS(=O)(=O)CCNCc1nc(-c2ccc3ncnc(Nc4ccc(OCc5cccc(F)c5)c(Cl)c4)c3c2)cs1.Cl [GW583340] | 0% | 0% | 0% | 0% | 0% | 1% | 0% | 10% | 0% | 17% |

| SMILES | %Inh (PRKR) | %Inh (PRKX) | %Inh (PRP4) | %Inh (PYK2) | %Inh (QSK) | %Inh (RAF1) | %Inh (RET) | %Inh (RIOK1) | %Inh (RIOK2) | %Inh (RIOK3) |
| --- | --- | --- | --- | --- | --- | --- | --- | --- | --- | --- |
| Fc1cccc(COc2ccc(Nc3ncnc4cc[nH]c34)cc2Cl)c1 | 0% | 19% | 34% | 2% | 9% | 4% | 5% | 21% | 15% | 20% |
| Clc1ccc(-c2cc(-c3c[nH]nc3-c3ccccn3)ccn2)cc1 [GW681251] | 11% | 12% | 9% | 0% | 0% | 4% | 27% | 19% | 2% | 0% |
| FC(F)(F)c1ccc(-c2nn3ncccc3c2-c2ccnc(Nc3cccc(C(F)(F)F)c3)n2)cc1 [GW828205] | 0% | 0% | 0% | 1% | 0% | 0% | 0% | 26% | 0% | 25% |
| Cn1ccc2ncnc(Nc3ccc(Oc4cccc(Cl)c4)c(Cl)c3)c21 | 0% | 11% | 11% | 27% | 2% | 0% | 10% | 0% | 18% | 3% |
| Oc1ccc2ncnc(Nc3ccc(OCc4ccccc4)cc3)c2c1 [GI262866] | 0% | 11% | 26% | 0% | 10% | 18% | 12% | 18% | 4% | 10% |
| COc1ccc(Nc2nccc(N3CCC(NC(=O)c4cccc(NC(C)=O)c4)C3)n2)cc1 (stereo not drawn) [GSK1379732] | 0% | 0% | 48% | 0% | 0% | 0% | 0% | 37% | 0% | 0% |
| Nc1nc(-c2ccc3c(N)n[nH]c3c2)cc(N2CCC[C@@H](C(=O)Nc3ccccc3)C2)n1.O=C(O)C(F)(F)F.O=C(O)C(F)(F)F [GSK2288359] | 0% | 71% | 26% | 0% | 0% | 0% | 0% | 79% | 12% | 82% |
| C[C@@H]1CCN(C(=O)CO)C[C@@H]1N(C)c1ncnc2[nH]ccc12 | 0% | 7% | 0% | 0% | 0% | 0% | 0% | 0% | 0% | 0% |
| O=C(CCO)NCCn1ccc2ncnc(Nc3ccc(Oc4cccc(C(F)(F)F)c4)c(Cl)c3)c21 | 0% | 0% | 8% | 0% | 0% | 0% | 0% | 0% | 0% | 0% |
| CCCc1ccc(S(=O)(=O)NC2CCN(c3ccnc(Nc4ccc(OC)cc4)n3)C2)cc1 (stereo not drawn) [GSK1379737] | 0% | 0% | 60% | 10% | 0% | 0% | 28% | 0% | 0% | 0% |
| CC(=O)Nc1n[nH]c2ncc(-c3ccccc3)cc12 [SB-548492] | 8% | 0% | 1% | 12% | 21% | 0% | 0% | 38% | 17% | 31% |
| Cc1ccc(C)c(NC(=O)NCCNc2ccnc(Nc3ccc(F)cc3)n2)c1 [GSK1379878] | 0% | 0% | 48% | 7% | 0% | 42% | 3% | 36% | 0% | 37% |
| Cl.c1ccc(Cn2ncc3cc(Nc4ncnc5ccccc45)ccc32)cc1 [GW273749] | 0% | 4% | 15% | 0% | 10% | 16% | 13% | 39% | 0% | 19% |
| C[C@H]1CC[C@@H](C(=O)Nc2ccccc2)CN1c1cc(-c2ccc3c(N)n[nH]c3c2)nc(N)n1 [GSK2283293] | 0% | 8% | 2% | 20% | 10% | 6% | 0% | 42% | 8% | 31% |
| COc1ccc(-c2oc3ncnc(N)c3c2-c2ccc(OC)cc2)cc1 [SB-589132] | 0% | 3% | 64% | 7% | 6% | 44% | 11% | 0% | 0% | 0% |
| CCc1nc(-c2cccc(N(C)S(=O)(=O)c3ccccc3)c2)c(-c2ccnc(Nc3ccc(N4CCN(C(C)=O)CC4)nc3)n2)s1 [GSK1645895] | 17% | 23% | 16% | 0% | 1% | 18% | 0% | 17% | 5% | 15% |
